Results published in PubChem BioAssay (NCATS).
Records with an inconclusive call do not appear. Active and inactive are the calls of the source. Calls come from the whole dose curve; as a rule, active = well fitted curve in the direction sought with a large enough effect; inconclusive = small, poorly fitted or top-dose-only effect, or another doubt; inactive = no such curve, though single readings can be large; an effect the other way counts as inactive or inconclusive.

Tests used:
[1] = target: ATP-dependent 6-phosphofructokinase (Trypanosoma brucei brucei) (UniProt O15648); assay: qHTS Assay to Find Inhibitors of T. brucei phosphofructokinase: hit validation (AID 492961);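 note: luminescence reports ADP formed as PFK phosphorylates fructose-6-phosphate with ATP; % is set by controls: 0 for no effect and ±100 for the full control effect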
In short: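 Measures ADP output of PFK (1.25 nM) at 0.1 mM ATP, 0.5 mM F6P, pH 8.0 TEA buffer with 5 mM MgCl2. No-enzyme wells define full inhibition; uninhibited enzyme wells define zero.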

[2] = target: Ubiquitin carboxyl-terminal hydrolase 1 (Homo sapiens) (UniProt O94782); assay: Inhibitors of USP1/UAF1: Pilot qHTS (AID 504865);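 note: rhodamine fluorescence freed from ubiquitin-rhodamine substrate followed over time; top concentration of the series differs between compounds; % is set by controls: 0 for no effect and ±100 for the full control effect; nearly all actives have a fitted effect of over 35% in size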
In short: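 In 50mM HEPES pH 7.8 containing 0.5mM EDTA, 1mM TCEP, 0.1 mg/ml BSA and 0.01% Tween-20, 1nM USP1/UAF1 is exposed to compound for 15 min, then Ub-Rho (150nM final) is added and fluorescence is read over time.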

[3] = target: Luciferin 4-monooxygenase (Photinus pyralis) (UniProt P08659); assay: Biochemical firefly luciferase enzyme assay for NPC (AID 624030);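 note: purified P. pyralis luciferase at 10 nM with luciferin and ATP substrate; 0% = DMSO and -100% = full luciferase inhibition by PTC124 control; nearly all actives have a fitted effect of over 70% in size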
In short: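 Direct inhibition of firefly luciferase enzyme (10 nM final, 50 mM Tris Acetate) assessed by luminescence within 5 minutes. Percent activity scaled between DMSO and PTC124 positive control, with concentration-effect curves classified by fit quality and response.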

[4] = S16 Schwann cell viability assay (CellTiter-Glo assay) (AID 624031);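 note: native untransfected S16 rat Schwann cells; plate controls were DMSO-treated cells for no effect and cell-free wells for full effect; nearly all actives have a fitted effect of over 70% in size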
In short: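 Counter-screen for cytotoxicity: parental S16 rat Schwann cells lacking the PMP22 reporters, treated 24 h with compound, viability from cellular ATP by CellTiter-Glo luminescence, normalized to DMSO (0%) and no-cell wells.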

[5] = S16 Schwann cell PMP22 intronic element firefly luciferase assay (AID 624032);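 note: plate controls were DMSO for no effect and PTC124 positive control mean for full effect; nearly all actives have a fitted effect of over 30% in size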
In short: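 Luciferase reporter of PMP22 intronic-element expression in stably transfected S16 rat Schwann cells, read by ONE-Glo luminescence after 24 h compound exposure at 37 C. Activity scaled between DMSO (0%) and positive-control PTC124; concentration-effect curves quality-classified.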

[6] = qHTS profiling for inhibitors of Plasmodium falciparum proliferation (AID 504749);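 note: 0% = DMSO vehicle and full inhibition = artemisinin control; nearly all actives have a fitted effect of over 60% in size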; conditions: P. falciparum in erythrocytes, SYBR Green DNA, 72 h, at 28.7 µM (top of the series)
In short: (§1)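 In a 72 h erythrocytic culture (37 C, humidified, 5% CO2) at 2.5% hematocrit and 0.3% starting parasitemia, compounds were tested; SYBR Green I in detergent lysis buffer stained parasite DNA overnight.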

3D7 = assay: as above; conditions: P. falciparum in erythrocytes, SYBR Green DNA, 72 h; series mostly up to 28.7 µM
In short: as §1

7G8 = assay: as above; conditions: P. falciparum in erythrocytes, SYBR Green DNA, 72 h; series mostly up to 28.7 µM
In short: as §1

AA1029 = assay: as above; conditions: P. falciparum in erythrocytes, SYBR Green DNA, 72 h; series mostly up to 28.7 µM
In short: as §1

AS120 = assay: as above; conditions: P. falciparum in erythrocytes, SYBR Green DNA, 72 h; series mostly up to 28.7 µM
In short: as §1

ATS189 = assay: as above; conditions: P. falciparum in erythrocytes, SYBR Green DNA, 72 h; series mostly up to 28.7 µM
In short: as §1

ATS95 = assay: as above; conditions: P. falciparum in erythrocytes, SYBR Green DNA, 72 h; series mostly up to 28.7 µM
In short: as §1

C2A = assay: as above; conditions: P. falciparum in erythrocytes, SYBR Green DNA, 72 h; series mostly up to 28.7 µM
In short: as §1

CP185 = assay: as above; conditions: P. falciparum in erythrocytes, SYBR Green DNA, 72 h; series mostly up to 28.7 µM
In short: as §1

CP191 = assay: as above; conditions: P. falciparum in erythrocytes, SYBR Green DNA, 72 h; series mostly up to 28.7 µM
In short: as §1

CP192 = assay: as above; conditions: P. falciparum in erythrocytes, SYBR Green DNA, 72 h; series mostly up to 28.7 µM
In short: as §1

CP194 = assay: as above; conditions: P. falciparum in erythrocytes, SYBR Green DNA, 72 h; series mostly up to 28.7 µM
In short: as §1

CP201 = assay: as above; conditions: P. falciparum in erythrocytes, SYBR Green DNA, 72 h; series mostly up to 28.7 µM
In short: as §1

CP203 = assay: as above; conditions: P. falciparum in erythrocytes, SYBR Green DNA, 72 h; series mostly up to 28.7 µM
In short: as §1

CP211 = assay: as above; conditions: P. falciparum in erythrocytes, SYBR Green DNA, 72 h; series mostly up to 28.7 µM
In short: as §1

CP215 = assay: as above; conditions: P. falciparum in erythrocytes, SYBR Green DNA, 72 h; series mostly up to 28.7 µM
In short: as §1

CP217 = assay: as above; conditions: P. falciparum in erythrocytes, SYBR Green DNA, 72 h; series mostly up to 28.7 µM
In short: as §1

CP237 = assay: as above; conditions: P. falciparum in erythrocytes, SYBR Green DNA, 72 h; series mostly up to 28.7 µM
In short: as §1

CP238 = assay: as above; conditions: P. falciparum in erythrocytes, SYBR Green DNA, 72 h; series mostly up to 28.7 µM
In short: as §1

CP247 = assay: as above; conditions: P. falciparum in erythrocytes, SYBR Green DNA, 72 h; series mostly up to 28.7 µM
In short: as §1

CP250 = assay: as above; conditions: P. falciparum in erythrocytes, SYBR Green DNA, 72 h; series mostly up to 28.7 µM
In short: as §1

CP252 = assay: as above; conditions: P. falciparum in erythrocytes, SYBR Green DNA, 72 h; series mostly up to 28.7 µM
In short: as §1

CP256 = assay: as above; conditions: P. falciparum in erythrocytes, SYBR Green DNA, 72 h; series mostly up to 28.7 µM
In short: as §1

CP260 = assay: as above; conditions: P. falciparum in erythrocytes, SYBR Green DNA, 72 h; series mostly up to 28.7 µM
In short: as §1

CP262 = assay: as above; conditions: P. falciparum in erythrocytes, SYBR Green DNA, 72 h; series mostly up to 28.7 µM
In short: as §1

CP265 = assay: as above; conditions: P. falciparum in erythrocytes, SYBR Green DNA, 72 h; series mostly up to 28.7 µM
In short: as §1

CP266 = assay: as above; conditions: P. falciparum in erythrocytes, SYBR Green DNA, 72 h; series mostly up to 28.7 µM
In short: as §1

CP268 = assay: as above; conditions: P. falciparum in erythrocytes, SYBR Green DNA, 72 h; series mostly up to 28.7 µM
In short: as §1

CP269 = assay: as above; conditions: P. falciparum in erythrocytes, SYBR Green DNA, 72 h; series mostly up to 28.7 µM
In short: as §1

CP286 = assay: as above; conditions: P. falciparum in erythrocytes, SYBR Green DNA, 72 h; series mostly up to 28.7 µM
In short: as §1

CP291 = assay: as above; conditions: P. falciparum in erythrocytes, SYBR Green DNA, 72 h; series mostly up to 28.7 µM
In short: as §1

CP297 = assay: as above; conditions: P. falciparum in erythrocytes, SYBR Green DNA, 72 h; series mostly up to 28.7 µM
In short: as §1

CP305 = assay: as above; conditions: P. falciparum in erythrocytes, SYBR Green DNA, 72 h; series mostly up to 28.7 µM
In short: as §1

CP315 = assay: as above; conditions: P. falciparum in erythrocytes, SYBR Green DNA, 72 h; series mostly up to 28.7 µM
In short: as §1

CP325 = assay: as above; conditions: P. falciparum in erythrocytes, SYBR Green DNA, 72 h; series mostly up to 28.7 µM
In short: as §1

CP329 = assay: as above; conditions: P. falciparum in erythrocytes, SYBR Green DNA, 72 h; series mostly up to 28.7 µM
In short: as §1

CP335 = assay: as above; conditions: P. falciparum in erythrocytes, SYBR Green DNA, 72 h; series mostly up to 28.7 µM
In short: as §1

DFO2036 = assay: as above; conditions: P. falciparum in erythrocytes, SYBR Green DNA, 72 h; series mostly up to 28.7 µM
In short: as §1

DIV14 = assay: as above; conditions: P. falciparum in erythrocytes, SYBR Green DNA, 72 h; series mostly up to 28.7 µM
In short: as §1

DIV17 = assay: as above; conditions: P. falciparum in erythrocytes, SYBR Green DNA, 72 h; series mostly up to 28.7 µM
In short: as §1

DIV30 = assay: as above; conditions: P. falciparum in erythrocytes, SYBR Green DNA, 72 h; series mostly up to 28.7 µM
In short: as §1

Dd2 = assay: as above; conditions: P. falciparum in erythrocytes, SYBR Green DNA, 72 h; series mostly up to 28.7 µM
In short: as §1

ECU = assay: as above; conditions: P. falciparum in erythrocytes, SYBR Green DNA, 72 h; series mostly up to 28.7 µM
In short: as §1

FAB9 = assay: as above; conditions: P. falciparum in erythrocytes, SYBR Green DNA, 72 h; series mostly up to 28.7 µM
In short: as §1

GB4 = assay: as above; conditions: P. falciparum in erythrocytes, SYBR Green DNA, 72 h; series mostly up to 28.7 µM
In short: as §1

HB3 = assay: as above; conditions: P. falciparum in erythrocytes, SYBR Green DNA, 72 h; series mostly up to 28.7 µM
In short: as §1

ICS = assay: as above; conditions: P. falciparum in erythrocytes, SYBR Green DNA, 72 h; series mostly up to 28.7 µM
In short: as §1

JCK = assay: as above; conditions: P. falciparum in erythrocytes, SYBR Green DNA, 72 h; series mostly up to 28.7 µM
In short: as §1

N140 = assay: as above; conditions: P. falciparum in erythrocytes, SYBR Green DNA, 72 h; series mostly up to 28.7 µM
In short: as §1

P93_24 = assay: as above; conditions: P. falciparum in erythrocytes, SYBR Green DNA, 72 h; series mostly up to 28.7 µM
In short: as §1

P94_40 = assay: as above; conditions: P. falciparum in erythrocytes, SYBR Green DNA, 72 h; series mostly up to 28.7 µM
In short: as §1

PAD = assay: as above; conditions: P. falciparum in erythrocytes, SYBR Green DNA, 72 h; series mostly up to 28.7 µM
In short: as §1

PC15 = assay: as above; conditions: P. falciparum in erythrocytes, SYBR Green DNA, 72 h; series mostly up to 28.7 µM
In short: as §1

PC26 = assay: as above; conditions: P. falciparum in erythrocytes, SYBR Green DNA, 72 h; series mostly up to 28.7 µM
In short: as §1

PC49 = assay: as above; conditions: P. falciparum in erythrocytes, SYBR Green DNA, 72 h; series mostly up to 28.7 µM
In short: as §1

SC27B = assay: as above; conditions: P. falciparum in erythrocytes, SYBR Green DNA, 72 h; series mostly up to 28.7 µM
In short: as §1

TAB109 = assay: as above; conditions: P. falciparum in erythrocytes, SYBR Green DNA, 72 h; series mostly up to 28.7 µM
In short: as §1

TAB113 = assay: as above; conditions: P. falciparum in erythrocytes, SYBR Green DNA, 72 h; series mostly up to 28.7 µM
In short: as §1

TAB165 = assay: as above; conditions: P. falciparum in erythrocytes, SYBR Green DNA, 72 h; series mostly up to 28.7 µM
In short: as §1

W2 = assay: as above; conditions: P. falciparum in erythrocytes, SYBR Green DNA, 72 h; series mostly up to 28.7 µM
In short: as §1

Ubiquitin carboxyl-terminal hydrolase 1 (Homo sapiens), sequence (O94782 whole entry, looked up): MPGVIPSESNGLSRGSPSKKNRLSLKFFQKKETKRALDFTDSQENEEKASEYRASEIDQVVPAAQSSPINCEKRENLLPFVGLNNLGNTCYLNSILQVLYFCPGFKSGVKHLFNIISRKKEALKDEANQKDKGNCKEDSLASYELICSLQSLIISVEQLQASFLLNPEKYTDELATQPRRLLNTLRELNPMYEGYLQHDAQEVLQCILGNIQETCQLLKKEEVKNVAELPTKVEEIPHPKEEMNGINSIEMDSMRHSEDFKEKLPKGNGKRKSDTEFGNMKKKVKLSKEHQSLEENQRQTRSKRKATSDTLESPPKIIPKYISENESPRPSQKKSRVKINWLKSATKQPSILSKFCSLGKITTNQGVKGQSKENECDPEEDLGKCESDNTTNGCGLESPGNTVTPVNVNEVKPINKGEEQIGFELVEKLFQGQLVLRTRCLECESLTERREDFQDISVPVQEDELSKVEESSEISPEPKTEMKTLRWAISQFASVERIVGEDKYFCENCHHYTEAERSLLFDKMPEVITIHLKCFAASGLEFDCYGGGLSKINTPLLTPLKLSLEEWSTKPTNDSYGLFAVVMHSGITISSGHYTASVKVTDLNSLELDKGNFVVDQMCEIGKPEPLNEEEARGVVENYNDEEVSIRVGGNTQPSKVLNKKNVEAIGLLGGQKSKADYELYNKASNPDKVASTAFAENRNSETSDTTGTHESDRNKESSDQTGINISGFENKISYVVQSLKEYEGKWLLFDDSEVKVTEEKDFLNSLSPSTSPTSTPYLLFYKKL
Luciferin 4-monooxygenase (Photinus pyralis), sequence (P08659 whole entry, looked up): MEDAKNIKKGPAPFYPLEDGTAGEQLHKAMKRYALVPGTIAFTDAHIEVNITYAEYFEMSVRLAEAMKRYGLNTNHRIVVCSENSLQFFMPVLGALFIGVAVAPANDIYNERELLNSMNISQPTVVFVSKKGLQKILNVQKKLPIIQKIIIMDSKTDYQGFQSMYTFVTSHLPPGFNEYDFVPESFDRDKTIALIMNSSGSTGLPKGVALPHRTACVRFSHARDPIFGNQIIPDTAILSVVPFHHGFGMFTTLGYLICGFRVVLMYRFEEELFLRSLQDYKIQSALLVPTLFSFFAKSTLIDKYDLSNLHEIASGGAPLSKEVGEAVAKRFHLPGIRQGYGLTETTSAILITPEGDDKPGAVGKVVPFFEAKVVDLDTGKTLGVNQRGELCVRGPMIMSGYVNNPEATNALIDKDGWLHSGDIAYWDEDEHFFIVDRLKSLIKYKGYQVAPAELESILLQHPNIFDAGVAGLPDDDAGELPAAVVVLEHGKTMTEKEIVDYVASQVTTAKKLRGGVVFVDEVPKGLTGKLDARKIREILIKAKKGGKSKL
ATP-dependent 6-phosphofructokinase (Trypanosoma brucei brucei), sequence (O15648 whole entry, looked up): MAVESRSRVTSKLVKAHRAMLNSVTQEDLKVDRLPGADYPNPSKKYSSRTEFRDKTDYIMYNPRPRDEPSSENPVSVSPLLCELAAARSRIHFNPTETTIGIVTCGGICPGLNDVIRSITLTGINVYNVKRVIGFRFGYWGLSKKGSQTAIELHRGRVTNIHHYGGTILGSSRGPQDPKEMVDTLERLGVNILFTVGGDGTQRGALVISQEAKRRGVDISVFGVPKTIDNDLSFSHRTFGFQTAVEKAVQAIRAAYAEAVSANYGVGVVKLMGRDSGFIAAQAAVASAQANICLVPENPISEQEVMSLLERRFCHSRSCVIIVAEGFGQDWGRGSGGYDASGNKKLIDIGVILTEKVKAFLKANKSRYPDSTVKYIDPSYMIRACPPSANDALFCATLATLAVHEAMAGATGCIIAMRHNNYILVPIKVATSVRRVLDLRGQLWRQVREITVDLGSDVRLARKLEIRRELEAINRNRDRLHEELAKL

CO/N=C(/C(=O)N[C@@H]1C(=O)N2C(C(=O)O)=C(C[n+]3ccc(N)n3CCO)CS[C@H]12)c1csc(N)n1
inactive: Potency [1] | Potency [2] | Potency [3] | Potency [4] | Potency [5] | activity, negative = inhibition ([6]; parasite line A) 0.303% | activity, negative = inhibition ([6]; parasite line B) 9.51% | Potency (3D7) | Potency (7G8) | Potency (AA1029) | Potency (AS120) | Potency (ATS189) | Potency (ATS95) | Potency (C2A) | Potency (CP185) | Potency (CP191) | Potency (CP192) | Potency (CP194) | Potency (CP201) | Potency (CP203) | Potency (CP211) | Potency (CP215) | Potency (CP217) | Potency (CP237) | Potency (CP238) | Potency (CP247) | Potency (CP250) | Potency (CP252) | Potency (CP256) | Potency (CP260) | Potency (CP262) | Potency (CP265) | Potency (CP266) | Potency (CP268) | Potency (CP269) | Potency (CP286) | Potency (CP291) | Potency (CP297) | Potency (CP305) | Potency (CP315) | Potency (CP325) | Potency (CP329) | Potency (CP335) | Potency (DFO2036) | Potency (DIV14) | Potency (DIV17) | Potency (DIV30) | Potency (Dd2) | Potency (ECU) | Potency (FAB9) | Potency (GB4) | Potency (HB3) | Potency (ICS) | Potency (JCK) | Potency (N140) | Potency (P93_24) | Potency (P94_40) | Potency (PAD) | Potency (PC15) | Potency (PC26) | Potency (PC49) | Potency (SC27B) | Potency (TAB109) | Potency (TAB113) | Potency (TAB165) | Potency (W2)
